The whole screen tested about 1,900 compounds, of which about 1,600 (84%) were called active.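 How the source made its calls: active means mean activation above a set limit taken from the primary screen (cut at about 8% in these data); inactive means the rest.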 The set was probably picked from earlier hits. A selection follows.
Experiment: frataxin promoter-driven luciferase activation – cell-based, luminescence, HEK293 lucGAA850, triplicate, confirmation (AID 588351);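 further: 0% = DMSO wells and 100% = 10 µM SAHA wells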
Conditions: HEK293 lucGAA850 FXN promoter luciferase reporter, 24 h; at 6 µM; active compounds read high
In the case of `CC(C)(C)c1ccc(OC(=O)N2CCCCC2)cc1`, the activation is reported as 35% (active).

Reference: PubChem BioAssay AID588351 (The Scripps Research Institute Molecular Screening Center, 2011)
